High-throughput results deposited in PubChem by National Center for Advancing Translational Sciences (NCATS).
Rows were chosen to be rich in hits. Some 11% of all compounds tested hit in one or more screens of this group.
AMA1-RON2 inh: disrupts binding of P. falciparum AMA1 to RON2; AlphaScreen AMA1-biotinylated RON2 peptide binding; Potency, µM (top dose mostly 58.2 µM), most hits filed as inhibitors; 0.2% of 360,000 active; AID 720542; also: nearly all actives have a fitted effect of over 45% in size
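AMA1 (3D7) with his tag at 25 nM final met compounds first, then biotinylated RON2 peptide at 25 nM; detection used donor plus acceptor beads, 10 µg/mL apiece, read by AlphaScreen after 30 min at room temperature.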
NS1 function inh: inhibitors of influenza NS1 protein function. Potency, µM (top dose mostly 46.1 µM). 0.4% of 270,000 active. AID 2326; calls by dose curve; also: actives are rising curves; nearly all actives have a fitted effect of over 50% in size
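Read-out: OD600 growth recovery of NS1-expressing budding yeast. Cells grown overnight at 30C in -URA glucose medium, washed, resuspended and diluted 1:100 in 2% galactose assay medium, pH 6.0. Same strain lacking NS1 served as positive control.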
Pf growth 48h: P. falciparum growth inhibition at 48 hours (one generation) | P. falciparum luciferase growth in erythrocytes, 48 h | Potency, µM (series often up to 28.7 µM), actives largely listed as inhibitors | 5.9% of 310,000 active
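Growth was read as firefly luciferase luminescence after a 48 h, 37 C, 5% CO2 exposure of compounds to reporter-bearing P. falciparum cultures (0.1% parasitemia, 2% hematocrit final) in Albumax-supplemented RPMI 1640.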
Pf growth 96h: P. falciparum growth inhibition at 96 hours; P. falciparum luciferase reporter growth, 96 h; Potency, µM (titrated, usually from 28.7 µM), most hits filed as inhibitors; 6.9% of 320,000 active; AID 504834
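Delayed-death screen, second-generation endpoint: infected erythrocytes, 2% hematocrit, 0.05% parasitemia final; 96 hours at 37 C, 5% CO2; luciferase detection reagent; luminescence decrease equals reduced growth.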
Sm TGR block: inhibitors of Schistosoma mansoni thioredoxin glutathione reductase | Q962Y6 | purified TGR, DTNB reduction, TNB absorbance 405 nm | Potency, µM (top dose mostly 114 µM), hits mostly inhibitors | 3% of 360,000 active | AID 485364; also: nearly all actives have a fitted effect of over 60% in size
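First, TGR (20 nM dispensed) and NADPH were mixed with compound. Second, a 15 min room-temperature incubation followed. Third, further NADPH and then DTNB were added to start the reaction. Finally, TNB absorbance was monitored kinetically.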
Of the large screens only hits and unclear results are named; the others gave an inactive call. Unless noted, calls follow the shape of the dose curve; as a rule, active = well fitted curve in the direction sought with a large enough effect; inconclusive = small, poorly fitted or top-dose-only effect, or another doubt; inactive = no such curve, though single readings can be large; an effect the other way counts as inactive or inconclusive.

COc1ccc(N2CCN(C(c3ccc4ncccc4c3)c3nnnn3C(C)(C)C)CC2)cc1 (stereo not given)	Pf growth 48h inconclusive (no result: NS1 function inh)
Cc1ccc(-n2nnnc2CN2CCCCC2)cc1	Pf growth 96h 2.08µM (no result: Sm TGR block)
CSc1ccc(-c2ccco2)nn1	Sm TGR block 10µM (no result: NS1 function inh)
CC12CN3CC(C)(CN(C1)C3c1cc3ccccc3[nH]1)C2=O (stereo not given)	Pf growth 96h 1µM
CCOCCCn1c(SCC(=O)Nc2cc(C(C)(C)C)nn2-c2ccccc2)nc2ccccc2c1=O	Pf growth 48h 13µM, Pf growth 96h inconclusive
CN1CCN(NC(=O)C2CC2)CC1	none
CN(C)c1ccc2c(c1)OC(N)=C(C#N)C2c1cccc(F)c1 (stereo not given)	Pf growth 48h 13µM, Pf growth 96h inconclusive
CCOCCCNCc1cc(Br)ccc1OCc1ccccc1	Pf growth 48h 10µM, Pf growth 96h inconclusive
Cc1cn([C@H]2C[C@H](O)[C@@H](/C=C/C(=O)NCCc3ccc(S(N)(=O)=O)cc3)O2)c(=O)[nH]c1=O	none (no result: NS1 function inh, Pf growth 48h, Pf growth 96h, Sm TGR block)
Cc1cc(OCc2cc(C(=O)N(C)CC3CCOCC3)no2)cc(C)c1Cl	Pf growth 96h inconclusive
CN(Cc1ccco1)S(=O)(=O)c1nnc(NC(=O)c2ccc(F)cc2)s1	none
O=C(c1n[nH]c2ccccc12)N1CCN(S(=O)(=O)c2ccccc2)CC1	Pf growth 48h 5.22µM, Pf growth 96h 7.38µM (no result: NS1 function inh)
CCOc1cc(/C=C2\N=C(SC(C)C(N)=O)N(c3ccc(OC(F)F)cc3)C2=O)ccc1O (stereo not given)	Pf growth 96h 1.2µM, Sm TGR block inconclusive
COC(=O)C(NC(=O)CNS(=O)(=O)c1ccc(Br)cc1)c1ccccc1 (stereo not given)	Pf growth 48h 10µM (no result: NS1 function inh)
CCC1=Nc2cc(C(=O)NCC3CCCO3)ccc2Sc2ccc(Cl)cc21 (stereo not given)	Pf growth 48h inconclusive, Pf growth 96h inconclusive
CC(C)CCn1c(SCC(=O)NC2CCS(=O)(=O)C2)nc2cc(Cl)ccc2c1=O (stereo not given)	none (no result: NS1 function inh)
COc1ccccc1CNC(=O)CCCCn1c(=O)c2ccccc2n(Cc2c(C)cc(C)cc2C)c1=O	none (no result: AMA1-RON2 inh, NS1 function inh, Pf growth 48h, Pf growth 96h)
CC(C)CC1NC(=O)N(CC(=O)Nc2ccc3c(c2)CCC3)C1=O (stereo not given)	none (no result: NS1 function inh)
CCOC(=O)c1c(C)c(C(=O)Nc2ccccc2)c(C)n1CC	Pf growth 48h inconclusive, Pf growth 96h 4.7µM
COc1nnc(-c2ccc(N3CCCCC3)c(NC(=O)c3ccccc3Cl)c2)c2ccccc12	none (no result: AMA1-RON2 inh, NS1 function inh, Pf growth 48h, Pf growth 96h)
CCOCCCNC(=O)/C(C#N)=C/c1ccc([N+](=O)[O-])o1	Sm TGR block 8.91µM (no result: NS1 function inh)
Cc1ccc(C(C)(O)CS(=O)(=O)Cc2ccccc2Cl)cc1 (stereo not given)	Sm TGR block 50µM
CCOc1ccc(C2C(C(=O)OC)=CN(C(C)c3ccccc3)C=C2C(=O)OC)cc1 (stereo not given)	Pf growth 48h inconclusive
Oc1ccc(-c2cnns2)c(O)c1	Pf growth 48h 10µM, Pf growth 96h 12µM, Sm TGR block 79µM
Cn1c(SCc2nc3ccccc3[nH]2)nnc1-c1cccnc1	Pf growth 96h 1.9µM
COc1cccc(-c2cc(N)nn2C(=O)Nc2ccc(Cl)cc2)c1	Pf growth 48h inconclusive, Pf growth 96h 12µM
CC1CCC(C(C)C)C(OCC[N+](C)(C)C)C1 (stereo not given)	Pf growth 48h 3.7µM
CC1(C(=O)N2CCN(Cc3ccccc3Cl)CC2)CC1(Cl)Cl (stereo not given)	Pf growth 96h inconclusive
O=C(Nc1ccc(-c2nc3cc(NC(=O)c4ccccc4F)ccc3o2)cc1)c1ccccc1F	none (no result: AMA1-RON2 inh, NS1 function inh, Pf growth 48h, Pf growth 96h)
O=C1CC(Nc2ccc(N3CCOCC3)cc2)C(=O)N1c1ccccc1 (stereo not given)	Sm TGR block 35µM (no result: Pf growth 96h)
O=C(NCCOc1ccc(Cl)cc1)C1CCCCC1	Pf growth 48h 12µM (no result: NS1 function inh)
COc1ccccc1CC(=O)Nc1ccc2nc(Nc3cccc(C(F)(F)F)c3)cc(C)c2c1	none (no result: AMA1-RON2 inh, NS1 function inh, Pf growth 48h, Pf growth 96h)
Cc1cccc(NC(=O)CSCC(=O)Nc2cc(Cl)ccc2N2CCOCC2)c1	Pf growth 48h 12µM, Pf growth 96h inconclusive (no result: NS1 function inh)
